The supplement of paper PMC10338343
± gives the standard deviation.

Test system: MILI (PIWIL2) piRISC loaded with L1MC piRNA (26 nt)
Assay: pre-steady-state target cleavage rate (min^-1); guide: L1MC piRNA 5'p-UAACUAAAUACUAUGCAAGCUGUAGG; MIWI and MILI are mouse PIWI proteins and EfPiwi is from a freshwater sponge; tags in brackets are library labels; higher = faster piRNA-guided slicing of the target
In short: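 In this Cleave-'n-Seq assay, uncleaved targets were sequenced and normalised to depth and to weakly complementary targets. They came from a transcribed, DNA-blocked target RNA library […] mixed with 1 nM active affinity-purified piRISC carrying one synthetic guide, with or without 500 nM GTSF1 partner protein, in HEPES–potassium acetate buffer at 33 °C for 0–8 or 0–960 min. After three trials were pooled and k3 was capped at 0.0001 min^-1, the pre-steady-state cleavage rate was obtained from a burst-and-steady-state fit.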

[1] = auxiliary factor: 500 nM mouse GTSF1
[2] = auxiliary factor: none (no GTSF1)
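Further: 1 nM active piRISC with 0.1 nM target library at 33 °C single turnover.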

Sequence: UCCUGGAUGUCCUUGCAUAGUAUAAAGUAA
- pre-steady-state target cleavage rate [1]: 0.0169 ± 0.0066

Sequence: UCCUGGUACUGCUUGCAUAGUAUUAAGUUA
- pre-steady-state target cleavage rate [1]: 0.15 ± 0.035

Sequence: UCCUGGAUGUCCUUGCAUAGUAUUUUCAUA
- pre-steady-state target cleavage rate [1]: 0.0192 ± 0.0081

Sequence: UCCUGGAUCAGCUUGCAUAGUAAUUACAAA
- pre-steady-state target cleavage rate [1]: 0.145 ± 0.04

Sequence: UCCUGGAACAGCUAGCAUAGUAUUUACUUA
- pre-steady-state target cleavage rate [1]: 0.0669 ± 0.016

Sequence: UCCUGGAUGUCCUAGCAUAGUAUUUAGAUA
- pre-steady-state target cleavage rate [1]: 0.0302 ± 0.007

Sequence: UCCUGGAUGUCGAACGUUAGUAUUUAGUGUA
- pre-steady-state target cleavage rate [2]: < 0.0001

Sequence: UCCUGGAUGUCGAACGUAUGUAUUUACAAA
- pre-steady-state target cleavage rate [2]: < 0.0001

Sequence: UCCUGGAUGUCGAUGCAUAGUAUUUCAGUUA
- pre-steady-state target cleavage rate [1]: 0.108 ± 0.025

Sequence: UCCUGGAACAGCUUGCAUAGUAUAUAGAUA
- pre-steady-state target cleavage rate [1]: 0.0877 ± 0.022

Sequence: UCCUGGAUGUCGUUGCAUAGUAUUUUCUUA
- pre-steady-state target cleavage rate [1]: 0.00558 ± 0.0035

Sequence: UCCUGGAUCAGCUUGCAUAGUAAUUUCAAA
- pre-steady-state target cleavage rate [1]: 0.042 ± 0.016

Sequence: UCCUGGAACACGAUGCAUAGUAUUUUCAAA
- pre-steady-state target cleavage rate [1]: 0.0494 ± 0.017

Sequence: UCCUGGAUCAGGAAGCAUAGUAUUUAGAAA
- pre-steady-state target cleavage rate [1]: 0.0247 ± 0.0063

Sequence: UCCUGCUUGUGCUUGCAUAGUAUUUACAAA
- pre-steady-state target cleavage rate [1]: 0.0112 ± 0.0055

Sequence: UCCUCCUACAGCUUGCAAUGUAUUUAGAAA
- pre-steady-state target cleavage rate [1]: 0.0725 ± 0.016

Sequence: UCCUGCUACAGCUUGCAUAGUUAUUACAAA
- pre-steady-state target cleavage rate [1]: 0.00534 ± 0.0038

Sequence: UCCUGGAUCAGCUUGGAUAGUAUUUUCAAA
- pre-steady-state target cleavage rate [2]: < 0.0001

Sequence: UCCUCCUACAGCUUGCAUACAAUUUAGUUA
- pre-steady-state target cleavage rate [1]: 0.00727 ± 0.0046

Sequence: UCCUGGAUGUCCUAGCAAAGUAUUUAGUUA
- pre-steady-state target cleavage rate [1]: 0.00585 ± 0.0032

Sequence: UCCUGGAUGACCUUGCAUAGUAAUUAGUUA
- pre-steady-state target cleavage rate [1]: 0.131 ± 0.027

Sequence: UCCUGGAUCAGCUUGCAUACUAUUUAGAAA
- pre-steady-state target cleavage rate [1]: 0.0141 ± 0.0069

Sequence: UCCUGGAACAGCUUGCAUACUAUUUUCAAA
- pre-steady-state target cleavage rate [1]: 0.0161 ± 0.0061

Sequence: UCCUGGAUGUGCUUGCAAUAGUAUUUAGUUA
- pre-steady-state target cleavage rate [1]: 0.00398 ± 0.0037

Sequence: UCCUGGAUGAGCAUGCAUAGUAUUUUGUUA
- pre-steady-state target cleavage rate [1]: 0.115 ± 0.025

Sequence: UCCUGGAUGAGCUUGCAUAGUAUAAAGUAA
- pre-steady-state target cleavage rate [1]: 0.0682 ± 0.02

Sequence: UCCUGGAUGUCGAACGUAUGUUUUAGUUA
- pre-steady-state target cleavage rate [2]: < 0.0001

Sequence: UCCUGGAACAGCUUGCAUUGUAUUUACAAA
- pre-steady-state target cleavage rate [1]: 0.00788 ± 0.0043

Sequence: UCCUGGAUGUCGAACGUUAGUAUUUAGUUA
- pre-steady-state target cleavage rate [1]: < 0.0001

Sequence: UCCUGGAUGAGCUUGCAUACUAUUAAGUUA
- pre-steady-state target cleavage rate [1]: 0.00607 ± 0.0038

Sequence: UCCUGGAUGUGCUAGCAUAGUAUUAAGUUA
- pre-steady-state target cleavage rate [1]: 0.0987 ± 0.014

Sequence: UCCUCCUACAGCAUGCAUAGUAUUUUCAAA
- pre-steady-state target cleavage rate [1]: 0.138 ± 0.03

Sequence: UCCUGGAUGUCGAACGUAUCUAUAAUGUUA
- pre-steady-state target cleavage rate [1]: < 0.0001

Sequence: UCCUGGAUGAGCUUGCAUAGAAUUAAGUUA
- pre-steady-state target cleavage rate [1]: 0.00512 ± 0.0037

Sequence: UCCUGGAUCACCUUGCAUAGUAUUUAGAAA
- pre-steady-state target cleavage rate [1]: 0.22 ± 0.051

Sequence: UCCUGGUACUCCUUGCAUAGUAUUUAGUUA
- pre-steady-state target cleavage rate [1]: 0.217 ± 0.046

Sequence: UCCUCCUACAGCUUGCAUUCUAUUUAGUUA
- pre-steady-state target cleavage rate [1]: 0.0458 ± 0.0096

Sequence: UCCUGGAUGUCGAUGCAUACUAUUUAGUAA
- pre-steady-state target cleavage rate [2]: < 0.0001

Sequence: UCCUGGAUGUCGAUGCAUAGUAUUCUAGUUA
- pre-steady-state target cleavage rate [1]: 0.115 ± 0.023

Sequence: UCCUGGAUGAGCUUGGAUAGUAUUUAGAUA
- pre-steady-state target cleavage rate [1]: 0.0187 ± 0.0061

Sequence: UCCUGGAACAGCUUGCAUAGUAAAAUCAAA
- pre-steady-state target cleavage rate [1]: 0.0152 ± 0.008

Sequence: UCCUGGAACAGCUUGGUUAGUAUUUAGAAA
- pre-steady-state target cleavage rate [1]: 0.16 ± 0.04

Sequence: UCCUGGAUGUCCUUGCAAAGUAUUUAGAUA
- pre-steady-state target cleavage rate [1]: 0.0324 ± 0.012

Sequence: UCCUGGAUGAGCAUCCAUAGUAUUUAGUUA
- pre-steady-state target cleavage rate [1]: 0.231 ± 0.059

Sequence: UCCUGGAUGUCGUUGCAUAGUUUAUAGUUA
- pre-steady-state target cleavage rate [2]: 0.0036 ± 0.0028

Sequence: UCCUGCUACUGCUUGCAUAGUAUUUACUUA
- pre-steady-state target cleavage rate [1]: 0.082 ± 0.014

Sequence: UCCUGGAUGUCGAAGCAUAGUAUUUAGUA
- pre-steady-state target cleavage rate [1]: 0.0246 ± 0.008

Sequence: UCCUGCUACAGCUUGCUAAGUAUUUAGUAA
- pre-steady-state target cleavage rate [1]: 0.0923 ± 0.022

Sequence: UCCUGGUACAGCUUCGAUAGUAUUUAGAAA
- pre-steady-state target cleavage rate [1]: 0.0453 ± 0.014

Sequence: UCCUGGAUGUGCUAGCAUAGUAUUUAGAUA
- pre-steady-state target cleavage rate [1]: 0.0954 ± 0.023

Sequence: UCCUGCUACAGCAUGCAUAGUAUUUACAAA
- pre-steady-state target cleavage rate [1]: 0.146 ± 0.043

Sequence: UCCUCCUACAGGUUGCAUAGUAUUUACUUA
- pre-steady-state target cleavage rate [1]: 0.0691 ± 0.015

Sequence: UCCUGCUACAGCUUGCAUAGUAUUUUGUAA
- pre-steady-state target cleavage rate [1]: 0.107 ± 0.032

Sequence: UCCUCCUACAGCUUGGUAAGUAUUUAGAAA
- pre-steady-state target cleavage rate [1]: 0.0543 ± 0.013

Sequence: UCCUGGAUGUGCUUGCAUAUAUUUAGUUA
- pre-steady-state target cleavage rate [1]: 0.00444 ± 0.0037

Sequence: UCCUGGAUGAGCUUGCAUAGAAUAUAGUUA
- pre-steady-state target cleavage rate [1]: 0.0218 ± 0.0083

Sequence: UCCUGCUACAGCUUGCAUAGAUAUUAGUUA
- pre-steady-state target cleavage rate [1]: 0.0176 ± 0.0073

Sequence: UCCUGGAUCAGCUUGCAUAGUAUAUACUUA
- pre-steady-state target cleavage rate [1]: 0.0182 ± 0.0062

Sequence: UCCUGGAUGUCGUUGCAUAGGUAUUUAGUUA
- pre-steady-state target cleavage rate [2]: 0.00509 ± 0.0029

Sequence: UCCUGGAUGUCGAACGAUAGUAUUUACAUA
- pre-steady-state target cleavage rate [2]: < 0.0001
